We go through 21 compounds from PubChem BioAssay AID651784 (National Center for Advancing Translational Sciences (NCATS), 2012).

Records with an inconclusive call do not appear. Activity calls are given as the source filed them. Calls follow the shape of the dose curve; as a rule, active = well fitted inhibition curve with a large enough effect; inconclusive = small, poorly fitted or top-dose-only effect; inactive = no such curve, though single readings can be large or run the other way.
Potency is read from the fitted curve at half-maximal effect.

A short description of the assay: Acumen qHTS Assay for Inhibitors of the mTORC1 Signaling Pathway in MEF (Tsc2-/-, p53-/-) Cells: Hit Validation.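 Also: phospho-rpS6 Ser235/236 immunofluorescence normalized to propidium iodide cell count; nearly all actives have a fitted effect of over 65% in size.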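 As to activity change, negative = inhibition: cells exposed to compound for 24 hours; plate controls were DMSO for no effect and 7.5 nM rapamycin control for full effect.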 The following applies: Acumen imaging; activity change, negative = inhibition: at 37.3 µM (top of the series). (Quantitative high-throughput screening tests each substance at several concentrations.)
Take `CCOc1ccc(NC(=O)CSc2oc(-c3ccc(F)cc3)nc2S(=O)(=O)c2ccc(C)cc2)cc1`: the Potency is 4.65 µM (active).
`CCN1CCOC(=O)C1CC(=O)Nc1cccc(OC)c1` (stereo unspecified): the activity change, negative = inhibition is -21.3%.
Turning to `CCOC(=O)C(Cc1c[nH]c2ccccc12)NC(=O)COc1ccc(Cl)cc1` (stereo unspecified), the activity change, negative = inhibition was -4.4%.
On the same count and under the same terms, for `Cc1nnc(C(=O)NC(C)(C)c2nc(C(=O)NCc3ccc(F)cc3)c(O)c(=O)n2C)o1` the value was -4.28%.
Consider `Cc1ccccc1S(=O)Cc1ccc(C(=O)N2CCN(c3cccc(C)c3C)CC2)o1` (stereo unspecified), for which the Potency is 6.56 µM (active).
In the case of `CCC(=O)C1=C(c2ccc(F)cc2)N(C(=O)CC)n2cnnc2S1`, the activity change, negative = inhibition is -29.5%.
In the case of `COc1ccc2c(CNCCc3cccs3)c(C(=O)O)n(Cc3ccc(F)cc3Cl)c2c1`, the activity change, negative = inhibition is -51.9%.
Turning to `CCOC(=O)Cn1c(=O)c2c(nc(N3CCOCC3)n2Cc2ccccc2)n(C)c1=O`, the Potency is 2.93 µM (active).
Consider `COc1ccc(CCNC(=O)CCCn2nc(C)c3sc4ccccc4c3c2=O)cc1OC`, for which the activity change, negative = inhibition was -12%.
Regarding `COc1cc(-c2ccno2)ccc1S(=O)(=O)N1CCN(c2cc(C)ccc2C)CC1`, the activity change, negative = inhibition was -45.4%.
On to `CCCc1oc2ccc(NS(=O)(=O)c3ccc(OCC)cc3)cc2c1C(=O)OCC`, for which the Potency was 4.14 µM (active).
Still for that read-out and setting: for `CCOc1ccccc1NS(=O)(=O)c1ccc(-c2cnc(C3CC3)o2)cc1` the value was 0.464 µM (active).
On to `CCN(c1ccccc1)S(=O)(=O)c1ccc(NC(=O)c2nc(S(C)(=O)=O)ncc2Cl)cc1`, for which the Potency was 4.14 µM (active).
With `Cc1ccc(NC(=O)c2c(NC(=O)C(F)(F)F)sc3c2CCCCC3)cc1`, the activity change, negative = inhibition was -36.6%.
For `O=C(COc1ccccc1-c1nc(-c2ccccc2)no1)Nc1cccc([N+](=O)[O-])c1`, the Potency is 1.04 µM (active).
As to `CC1C(=O)Nc2ccc(S(=O)(=O)Nc3ccccc3Br)cc2NC1=O` (stereo unspecified), the activity change, negative = inhibition came to 8.5%.
Consider `CCCCOC(=O)c1ccc(NC(=O)c2sc3nc(C)cc(C)c3c2N)cc1`, for which the activity change, negative = inhibition is -72%.
For `CCN(CCCNC(=O)c1cc2c(=O)[nH]c3ccc(C)cc3c2s1)Cc1ccccc1`, the activity change, negative = inhibition is -139%.
In the case of `CCc1cnc2c(c1SCC(=O)NCc1ccc(F)cc1)c(=O)n(C)c(=O)n2C`, the activity change, negative = inhibition was 5.42%.
Regarding `Cc1cccc(CSCCNC(=O)CN(c2ccccc2)S(=O)(=O)N(C)C)c1`, the activity change, negative = inhibition worked out at 3.74%.
As to `CC(=O)C1=C(c2ccccc2)N(C(C)=O)n2c(nnc2C2CCCCC2)S1`, the Potency was 7.36 µM (active).
